Assay outcomes as filed in PubChem BioAssay.
Sampled rows, rich in hits. Any-hit rate of the full collection: about 21%.
Pf growth 96h: P. falciparum growth inhibition at 96 hours; AID 504834; Potency, µM (top dose mostly 28.7 µM), hits mostly inhibitors; P. falciparum luciferase reporter growth, 96 h; actives 6.9% (n = 320,000)
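Two parasite generations (96 h, 37 C, 5% CO2) of compound exposure in infected erythrocytes (0.05% parasitemia, 2% hematocrit). Luciferase-reporter P. falciparum; decreased luminescence indicates inhibited growth, aimed at apicoplast-acting delayed death.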
CHX counter: counter-screen hit for Shiga toxin inhibitors, cycloheximide; cell reporter, cycloheximide protein synthesis inhibition counterscreen; max response, %; actives 12% (n = 300,000); in the data active means max response mostly above about 13%, no sharp cut-off; inactive means mostly below about 14%; further: read at 38.3 µM for the half of the compounds with a filed dose
Shiga inhibitor: blocks Shiga toxin action in Vero cells; AID 2315; Vero cells, Shiga toxin protein synthesis inhibition reporter; actives 9.2% (n = 290,000); inhibition, % at 38.7 µM; in the data active means inhibition mostly above about 28%, no sharp cut-off; inactive means mostly below about 43%
Pf growth 48h: inhibits P. falciparum growth in the first generation, 48 h | actives 5.9% (n = 310,000) | P. falciparum luciferase growth in erythrocytes, 48 h | Potency, µM (series often up to 28.7 µM), usual class: inhibitors
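Cell-based growth assay: transgenic P. falciparum expressing firefly luciferase, cultured in red cells within RPMI 1640 containing 0.5% w/v Albumax, 24 mM bicarbonate and gentamycin. A drop in luciferase activity indicates inhibition.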
A number is an active result; i = inactive; ? = inconclusive; nt = no result shown. Unless noted, the call rests on the fitted dose curve; in most records, active means well fitted inhibition curve with a large enough effect; inconclusive means small, poorly fitted or top-dose-only effect, or another doubt; inactive means no such curve, though single readings can be large or run the other way.

SMILES	Pf growth 96h	CHX counter	Shiga inhibitor	Pf growth 48h
CCOc1ccc(NC(=O)CN(C)C(=O)CCC2CCCCC2)cc1OCC	15µM	nt	nt	?
O=C(CSc1ncn(-c2ccccc2)n1)N1CCc2ccccc21	10µM	i	i	i
CC(=O)Nc1ccn(C2OC(C(COC(C)=O)NC(=O)C(Cc3ccccc3)NC(=O)OC(C)(C)C)C(OC(C)=O)C2OC(C)=O)c(=O)n1 (stereo not given)	nt	i	i	nt
O=C(C1=COCCO1)N1CCN(S(=O)(=O)c2cccc(Cl)c2Cl)CC1	15µM	i	i	?
CCc1cccc(C)c1NC(=O)C1CC(=O)N(C2CCCC2)C1 (stereo not given)	i	nt	nt	i
O=C1CNC(c2ccccc2Cl)c2cc(Br)ccc2N1 (stereo not given)	4.65µM	i	i	i
O=C(O)CCn1cc(/C=C2/NC(=S)N(c3ccccc3)C2=O)c(-c2ccccc2)n1	3.7µM	i	i	i
O=C(O)c1ccc2c(c1)C(=O)N([C@]1(C(=O)O)CC1c1ccccc1)C2=O (stereo not given in full)	i	i	i	i
CCOC(=O)C(=O)Nc1ccccc1C(=O)NCc1ccccc1	?	33	85	i
COc1cccc(C(=O)OCC(=O)N2CCc3ccccc32)c1OC	i	nt	nt	i
CCOc1ccc(NS(=O)(=O)c2ccc(NC(=O)c3ccccn3)cc2)cc1	i	nt	nt	?
CCCCSCCCNC(=O)Nc1ccc(C)c(C)c1	i	i	i	?
Cc1cc(C)nc(NC(=S)Nc2ccccc2)n1	i	i	i	i
Cc1nn(CC(=O)Nc2cccc(S(N)(=O)=O)c2)c(C)c1[N+](=O)[O-]	?	i	i	i
CCc1ccc(NC(=O)N(CCN2CCOCC2)Cc2ccc3c(c2)CCCN3CC)cc1	?	25.5	i	nt
O=C1OCCC1Sc1nc2ccccc2n1-c1ccccc1 (stereo not given)	11.7µM	i	i	nt
CCOc1ccc(-n2c(SCC(=O)Nc3cc(C)on3)nnc2-c2c[nH]c3ccccc23)cc1	5.9µM	i	i	nt
O=C1Nc2cc3c(cc2C1=O)sc1ccccc13	i	i	i	i
COc1ccc(N2CCN(C(=O)CNC(=O)c3ccccc3Cl)CC2)cc1	i	i	i	i
COc1ccc(CNc2nc(-c3cccnc3)nn2C(C)=O)cc1	i	i	i	i
CC(=O)Nc1ccc(SCC(CC(C)C)N2CCN(CC(C)C)CCC2=O)cc1 (stereo not given)	nt	i	i	nt
Cc1ccc(N(CC(=O)NCCc2ccc(Cl)cc2)S(=O)(=O)c2c(C)noc2C)cc1	2.3µM	i	i	i
COc1cc(C(=O)N2CCc3ccccc32)c([N+](=O)[O-])cc1OC	i	i	i	i
Cc1ccc(NC(=O)c2ccc(Nc3c([N+](=O)[O-])cc([N+](=O)[O-])cc3[N+](=O)[O-])cc2)cc1	i	i	i	5.22µM
O=C(NC(=S)NNS(=O)(=O)c1ccc(Cl)cc1)c1cccnc1	i	i	i	i
SMILES	Pf growth 96h	CHX counter	Shiga inhibitor	Pf growth 48h
Cc1cc(S(=O)(=O)N2CCOCC2)ccc1OCC(=O)NCc1ccco1	i	i	i	i
CCCC1CC(=O)OC1(C)C(=O)CSc1n[nH]c(-c2ccccc2)n1 (stereo not given)	i	i	65.6	i
Cc1nc2ccccc2c(=O)n1/N=C/c1ccc(N(C)C)cc1	i	26.1	i	i
COc1ccc(Nc2cc(Nc3ccccc3)ncn2)cc1	i	31	49	i
Cc1ccc(NC(=O)C[n+]2ccn(C3=C([O-])c4ccccc4C3=O)c2)cc1	i	i	i	i
COc1ccccc1C(=O)N/N=C/c1c[nH]c2ccccc12	?	31.5	41.8	i
COc1ccc(CN(C(=O)c2cc(=O)c3cc(C)cc(C)c3o2)C2CCS(=O)(=O)C2)cc1 (stereo not given)	?	i	i	?
O=S(=O)(c1ccc(NC(=S)N/N=C/c2ccc(N3CCOCC3)cc2)cc1)N1CCOCC1	5.9µM	i	i	i
O=C(N/N=C\c1cc(Br)c(Br)o1)c1cncc(Br)c1	i	i	i	i
Cc1ccc(S(=O)(=O)N2CCC(c3nc4c(nnn4Cc4ccccc4)c(=O)[nH]3)CC2)cc1	i	i	i	12µM
COc1ccccc1NC(=O)c1cc(=O)[nH]c2ccccc12	i	i	nt	i
CC(=O)N1N=C(c2ccc(Cl)cc2)CC1c1ccco1 (stereo not given)	i	i	i	i
CC(C)(C)NC(=O)/C=C/c1cccc(C(F)(F)F)c1	i	14	i	i
Cc1c(C(N)=O)sc2ncn(CC(=O)N(C)C3CCCCC3)c(=O)c12	i	i	i	i
Cc1ccc(COc2coc(CN3CCN(C(=O)c4ccco4)CC3)cc2=O)cc1	?	nt	nt	11.7µM
N#CC1=C(N)Nc2ncnn2C1c1ccc(F)cc1 (stereo not given)	i	i	i	i
COc1ccc(CCN2CC(C(=O)NCC(=O)Nc3ccc(F)c(F)c3)CC2=O)cc1OC (stereo not given)	?	nt	nt	i
